ssDAF12 agonist – activators of S. stercoralis DAF-12 nuclear receptor; HEK293 ssDAF-12/GRIP1 lit1-tk-luc reporter, luminescence; % of 3 µM dafachronic acid response; activation, % at 6.8 µM; 370,000 tested, 1% active;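 active means activation above the mean over all tested compounds plus 3 SD, cut at about 0.9% in these data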;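 further: 0% = DMSO-only wells and 100% = 3 µM delta7-dafachronic acid wells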
hgDAF12 agonist – activates the H. glycines DAF-12 receptor ligand-binding domain; AID 687014; 370,000 tested, 1.8% active; HEK293 GAL4-hgDAF12 UAS-luciferase reporter, agonist luminescence; normalized to butyrate control; activation, % at 6.8 µM;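 active means activation above a cutoff set at the mean of all screened compounds plus 3 SD, cut at about 10% in these data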;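 further: 0% = DMSO wells and 100% = sodium butyrate wells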
DAX1 inh-1 – inhibits human nuclear receptor DAX1. inhibition, % at 6.75 µM. P51843. HEK293 Gal4-DAX1 luciferase reporter, luminescence. 340,000 tested, 0.99% active. AID 504766;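 active means inhibition above the mean over all tested compounds plus 3 SD, cut at about 4.2% in these data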;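 further: 0% = DAX1-transfected cells with DMSO and 100% = empty-vector control cells with DMSO; inhibition shows as a rise in luminescence from relieved DAX1 repression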
Target sequence (P51843 207-470 limits assumed): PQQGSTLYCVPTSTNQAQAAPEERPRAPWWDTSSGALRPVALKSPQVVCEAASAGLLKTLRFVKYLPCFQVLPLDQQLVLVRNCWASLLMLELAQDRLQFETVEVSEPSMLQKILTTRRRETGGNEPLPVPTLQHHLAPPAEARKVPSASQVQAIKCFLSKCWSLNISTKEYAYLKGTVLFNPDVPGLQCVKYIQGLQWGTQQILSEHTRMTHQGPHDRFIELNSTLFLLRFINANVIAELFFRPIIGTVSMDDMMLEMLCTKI
hcDAF12 agonist – H. contortus DAF-12 activation, primary screen; HEK293 hcDAF-12 lit1-tk-luc reporter, luminescence; 0% DMSO, 100% Δ7-dafachronic acid; activation, % at 6.8 µM; AID 652067; 370,000 tested, 1.4% active;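 active means activation above the mean of all tested compounds plus 3 SD, cut at about 5.5% in these data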;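 further: 100% = response to 3 µM Δ7-dafachronic acid high control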
DAX1 inh-2 – DAX1 (NR0B1) inhibition, primary screen; HEK293T StAR-luciferase reporter, SF-1/DAX-1 repression relief; inhibition, % at 6.8 µM; 370,000 tested, 1.1% active; AID 652010;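 active means inhibition above the mean over all tested compounds plus 3 SD, cut at about 3.6% in these data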;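 further: 0% = DAX-1 cells with DMSO and 100% = cells lacking DAX-1 with DMSO; higher inhibition means more luminescence from relief of DAX-1 repression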
hgDAF12 ag – hgDAF-12 agonism, confirmation assay | shares compounds with hgDAF12 agonist | HEK293 GAL4-hgDAF12 luciferase reporter, agonist mode; percent of butyrate response | activation, % at 6.8 µM | 3,300 tested, 80% active | AID 743050;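 active means mean activation over triplicate wells above the hit cutoff derived from the earlier primary screen, cut at about 11% in these data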;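 further: 0% = DMSO low control and 100% = 2 mM sodium butyrate high control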
LXR ag 2 – counter-screen for DAF-12 agonists: agonists of human LXR-beta | HEK293 Gal4-LXR luciferase reporter, 24 h | shares compounds with hgDAF12 agonist | activation, % at 6.8 µM | 3,300 tested, under 10 active | AID 743051;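 active means mean activation of the triplicate above a set limit carried over from the primary screen, none filed active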
Starred values were filed as active, the others as inactive; . = not tested or not shown. Rows were chosen to be rich in hits. Some 4.1% of all compounds tested hit in one or more screens of this group.

SMILES	ssDAF12 agonist	hgDAF12 agonist	DAX1 inh-1	hcDAF12 agonist	DAX1 inh-2	hgDAF12 ag	LXR ag 2
Nc1nc2ccccc2n1C(=O)CCc1ccccc1	0	14*	5.0*	4	1	18*	1
O=C(Nc1cccc2ccccc12)c1ccco1	-1	0	.	2	-1	.	.
COC(=O)Nc1ccc2c(c1)OCO2	-1	5	0	0	1	.	.
C#CCN(Cc1ccco1)C(=O)c1nnc2c3ccccc3n(S(=O)(=O)c3ccccc3)c2n1	-1	-1	.	2	0	.	.
CSc1ccc(/C=N/NC(=O)c2ccccc2Cl)cc1	-1	18*	1	4	-1	13*	0
CC(C)Cc1nnc(NC(=O)Nc2ccccc2)s1	-2	21*	0	2	2	14*	0
COc1ccc2nc(NC(=O)c3ccc(F)cc3)sc2c1	0	14*	4.7*	0	2	13*	1
CC(=O)c1ccc(OCc2cc(C(=O)N3CCN(c4ccccc4)CC3C)no2)cc1 (stereo unspecified)	-1	21*	2	6.1*	3	18*	1
C=CCOC(=O)N[C@H](c1cccc(OC)c1)[C@H](C)/C=C/CC(=O)OC	-1	-1	.	-3	0	.	.
CCO/N=C(\N)c1[nH]ncc1Br	0	0	-1	2	0	.	.
O=C(CCc1ccccc1)NNC(=O)Cc1ccc(Cl)cc1	-1	3	-1	0	0	.	.
CCOC(=O)[C@]12CCCCC/C=C\1N(CCc1ccc(Cl)cc1)C(=O)[C@H]2CC(=O)NCc1ccccc1	-1	2	.	-3	1	.	.
O=C(Nc1nc2ccccc2[nH]1)c1ccc([N+](=O)[O-])cc1	-1	9	1	4	2	.	.
COC(=O)C1CN(Cc2cn(Cc3ccc(C)cc3)nn2)CCS(=O)(=O)N1Cc1ccccc1 (stereo unspecified)	-1	-1	.	-1	-1	.	.
O=C(NC1CC1)c1ccc(-c2cnc3cccnn23)cc1	-1	14*	.	1	4.4*	9	0
COCc1cc(N2CCN(C(=O)OC(C)(C)C)C[C@@H]2C)ccc1N1CC[C@H](O)C1	-1	0	.	-3	-1	.	.
O=C(/C=C/c1ccc(Br)o1)Nc1nccs1	0	14*	2	5.8*	1	15*	0
O=C(N/N=C/c1ccccc1)c1[nH]ncc1Br	0	15*	4.2*	2	2	14*	0
NC(=O)C1=CN([C@@H]2O[C@H](COP(=O)(O)OP(=O)(O)OC[C@H]3O[C@@H](n4cnc5c(N)ncnc54)[C@H](O)[C@@H]3O)[C@@H](O)[C@H]2O)C=CC1	-1	-1	.	0	0	.	.
O=C(Nc1ccc(Cl)cn1)C1COc2ccccc2O1 (stereo unspecified)	1	14*	3	6.0*	4	11*	0
COC(=O)[C@]12C[C@H](CC(=O)NCc3ccc(OC)c(OC)c3)C(=O)N(Cc3cccc4ccccc34)C1=C[C@H](C1CCCC1)O[C@@H]2C	-1	2	.	-4	-1	.	.
O=c1cc(-c2ccco2)oc2ccccc12	-1	1	3	0	0	.	.
COc1ccc(/C=C2\SC(=O)N(CCc3nnc(N)s3)C2=O)cc1	1	16*	2	4	4.1*	10	1
CC(/C=N/NC(=O)c1nn(C)c(C)c1Br)=C\c1ccccc1	0	14*	2	3	2	9	0
O=C(NCCc1cccc(F)c1)c1cc2ccccn2n1	0	14*	.	1	3	12*	0
O=[N+]([O-])c1ccc2nc(-c3ccccc3)[nH]c2c1	0	20*	2	5	4.0*	18*	1
O=C(Nc1ccn(-c2ccccc2)n1)c1ccccc1Br	0	20*	2	0	1	5	0
O=C(N/N=C/c1ccccn1)c1cc(-c2cccc3ccccc23)n[nH]1	-1	14*	6.6*	-1	1	-1	0
COc1ccc2cc(CCNC(=O)c3cccs3)c(=O)[nH]c2c1	0	15*	3	4	4.0*	11*	1

Source: PubChem
